# PMP22 txn: PMP22 gene transcription modulation. S16 Pmp22-F2sN Schwann cells, FLuc/NLuc coincidence luminescence, 24 h. 43,000 tested, 2% active. Potency, µM (titrated, usually from 57.5 µM), for inactives: top-dose activity change, negative = inhibition, most hits filed as inhibitors. AID 1508649; active = clear falling dose curves in both reporters; inconclusive = both reporters move, but less clearly or upward; inactive = either reporter flat; the % is the NLuc reporter signal; also: potency is read from the fitted curve at half-maximal effect; % is scaled to controls: 0 for no effect and ±100 for the full control effect
#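 S16(c9) Schwann cells with FLuc/NLuc coincidence reporter in the Pmp22 3' UTR; compounds pin-transferred, 24 h at 37C. Dual-luciferase read: FLuc first, then NLuc after Stop&Glo, each 10 min at room temperature.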
# GALC G270D act: raises human GALC G270D mutant activity in cells. 45,000 tested, 0.1% active. Potency, µM (doses to about 57.5 µM), most hits filed as activators. 145M-Twi-hGALC-G270D cells (Twitcher mouse brain line with human GALC G270D), HMU-beta-Gal fluorescence, 48 h. P54803; also: potency is read from the fitted curve at half-maximal effect; 0% is about no effect; nearly all actives have a fitted effect of over 65% in size
#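 Fluorescence readout: HMU-β-gal cleavage by mutant GALC (0.1 mM final, citrate/phosphate pH 5.2 with 1 mg/mL taurocholate), stopped with carbonate/bicarbonate plus Triton X-100. Cells: murine Twitcher 145M-Twi expressing human G270D GALC; qHTS for activators.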
# SKOV3 invasion: blocks SKOV3ip1 adhesion and invasion in omental model; SKOV3ip1-GFP adhesion/invasion on 3D omental model, fluorescence; AID 1963576; Potency, µM (highest dose often 45.8 µM), inactives show top-dose activity change, negative = inhibition, usual class: inhibitors; 46,000 tested, 0.1% active;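 also: potency is read from the fitted curve at half-maximal effect; plate controls were DMSO wells for no effect and tomatine positive control wells for full effect; nearly all actives have a fitted effect of over 65% in size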
#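 qHTS, 4-pt dose (0.36-46 umol/L); SKOV3ip1-GFP, 1,200 cells/well, no FBS; primary omental fibroblast/mesothelial co-culture 48 h pre-grown; 2 h RT + 16 h 37 C; PBS wash, 4% PFA; GFP count 488/509 nm.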
# NTMT1 inhibitor: NTMT1 methyltransferase inhibition; Q9BV86; Potency, µM (highest dose often 114 µM), without a hit: at the top dose activity change, negative = inhibition, usual class: inhibitors; AID 1645870; NTMT1 MTase-Glo SAH luminescence, purified enzyme; 59,000 tested, 2.5% active;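 also: potency is read from the fitted curve at half-maximal effect; plate controls were DMSO vehicle for no effect and no enzyme for full effect; nearly all actives have a fitted effect of over 65% in size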
# Target sequence (Q9BV86 whole entry, looked up): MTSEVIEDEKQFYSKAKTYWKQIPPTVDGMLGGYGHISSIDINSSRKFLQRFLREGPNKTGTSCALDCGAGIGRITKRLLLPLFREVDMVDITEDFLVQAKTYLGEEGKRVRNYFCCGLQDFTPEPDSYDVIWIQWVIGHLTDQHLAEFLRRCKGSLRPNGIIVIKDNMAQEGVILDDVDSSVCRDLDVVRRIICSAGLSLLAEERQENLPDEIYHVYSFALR
# S16 viability: toxic to S16 Pmp22-F2sN Schwann cells; S16 Pmp22-F2sN Schwann cells (luciferase reporters placed in the Pmp22 gene) viability, CellTiter-Glo, 24 h; Potency, µM (top dose mostly 57.5 µM), for the others: at the highest dose activity change, negative = cytotoxicity, most hits filed as cytotoxic; 43,000 tested, 0.48% active; also: potency is read from the fitted curve at half-maximal effect; % is scaled to controls: 0 for no effect and ±100 for the full control effect; nearly all actives have a fitted effect of over 65% in size
#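 Seed 500-1,000 S16 Pmp22-F2sN cells per well in phenol-red-free DMEM with 10% heat-inactivated FBS; pin-add 23 nL compound; incubate 24 h at 37C; add CellTiter-Glo, wait 15 min protected from light; read luminescence.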
# mTORC1 inh: reduces mTORC1 signaling in Tsc2 and p53 null MEF cells | 44,000 tested, 0.78% active | AID 493208 | Potency, µM (doses to about 38.3 µM), for inactives: at the top dose activity change, negative = inhibition, actives largely listed as inhibitors | Tsc2-/- p53-/- MEF, phospho-rpS6 immunofluorescence/PI, 24 h;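 also: potency is read from the fitted curve at half-maximal effect; plate controls were DMSO for no effect and rapamycin for full effect; nearly all actives have a fitted effect of over 50% in size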
#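 Read-out: phospho-S6 Alexa-488 intensity over PI intensity per well, scored as % active cells using thresholds from rapamycin (7.5 nM) and DMSO controls. Tsc2-/-, p53-/- MEFs exposed to compound for 24 h; PI cell count recorded as viability.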
# Sfp PPTase inh: inhibitors of Bacillus subtilis Sfp PPTase, optimization followup. AID 540350. purified Sfp PPTase enzyme activity, qHTS. Potency, µM (top dose mostly 114 µM), inactives show top-dose activity change, negative = inhibition, actives largely listed as inhibitors. shares compounds with NTMT1 inhibitor. 230 tested, 78% active
# Bsub HM489 growth: Sfp PPTase inhibitors: growth inhibition of B. subtilis HM489. shares compounds with NTMT1 inhibitor. 220 tested, 50% active. Potency, µM (series often up to 114 µM), inactives show top-dose activity change, negative = inhibition, hits mostly inhibitors. B. subtilis HM489 (acpS-) growth, BacTiter-Glo, 5 h
# Sfp PPTase gel: inhibits B. subtilis Sfp PPTase in gel assay; shares compounds with NTMT1 inhibitor; purified Sfp PPTase, gel-based product detection; Potency, µM (highest dose often 250 µM), without a hit: at the top dose activity change, negative = inhibition, most hits filed as inhibitors; 220 tested, 54% active
# Sfp SAR2: inhibits B. subtilis Sfp PPTase in second SAR round. Potency, µM (highest dose often 57.1 µM), for inactives: at the highest dose activity change, negative = inhibition, hits mostly inhibitors. 230 tested, 87% active. AID 602370. purified Sfp enzyme, PPTase activity, qHTS. shares compounds with NTMT1 inhibitor
# USP2a K63: USP2a inhibition confirmed on K63 diubiquitin. AID 652172. USP2 cleavage of DiUb K63-3IQF, fluorescence kinetic. Potency, µM (titrated, usually from 57.5 µM), inactives show top-dose activity change, negative = inhibition, actives largely listed as inhibitors. 30 tested, 80% active. shares compounds with NTMT1 inhibitor
# Casp6 counter: caspase-6 inhibition, USP2a inhibitor counterscreen. 30 tested, under 10 active. Caspase 6 enzyme, Caspase-Glo 6 luminescence. shares compounds with NTMT1 inhibitor. AID 652277. activity change, negative = inhibition, % at 46.1 µM
# Target sequence (P55212 whole entry, looked up): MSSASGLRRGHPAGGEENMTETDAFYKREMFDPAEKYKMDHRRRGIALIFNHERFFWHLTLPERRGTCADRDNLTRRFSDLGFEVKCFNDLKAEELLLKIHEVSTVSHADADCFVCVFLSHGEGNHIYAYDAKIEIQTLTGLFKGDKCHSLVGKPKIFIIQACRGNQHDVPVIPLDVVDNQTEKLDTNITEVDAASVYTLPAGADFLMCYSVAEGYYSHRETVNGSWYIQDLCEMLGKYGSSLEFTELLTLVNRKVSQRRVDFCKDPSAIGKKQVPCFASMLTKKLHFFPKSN
# HSD17B4 inh: counter-screen for HPGD inhibitors: human HSD17B4 inhibition. shares compounds with NTMT1 inhibitor. purified HSD17B4, estradiol/NAD+, NADH fluorescence. Potency, µM (top dose mostly 57.1 µM), for the others: at the highest dose activity change, negative = inhibition, hits mostly inhibitors. 230 tested, 10% active. AID 743187
# ALDH1A1 counter: inhibits human ALDH1A1, off-target for HPGD inhibitors; 230 tested, 93% active; shares compounds with NTMT1 inhibitor; Potency, µM (titrated, usually from 57.1 µM), for the others: at the top dose activity change, negative = inhibition, usual class: inhibitors; recombinant ALDH1A1, NADH fluorescence, propionaldehyde/NAD+
# NNMT counter: counter-screen for NTMT1 inhibitors: human NNMT inhibition | shares compounds with NTMT1 inhibitor | AID 1645878 | 120 tested, 10% active | NNMT MTase-Glo luminescence, SAH detection | Potency, µM (series often up to 57.1 µM), for the others: at the highest dose activity, negative = inhibition, usual class: inhibitors
# The depositor's hits bear a star; i = inactive; u = inconclusive; x = no result given; ! = not active in a repeat; [ ] = dose if it differs, or a comment. The list is not random: actives were taken first. Their share in the collection is about 3.6%. Unless noted, calls follow the shape of the dose curve; as a rule, active = well fitted curve in the direction sought with a large enough effect; inconclusive = small, poorly fitted or top-dose-only effect, or another doubt; inactive = no such curve, though single readings can be large; an effect the other way counts as inactive or inconclusive.
SMILES,PMP22 txn,GALC G270D act,SKOV3 invasion,NTMT1 inhibitor,S16 viability,mTORC1 inh,others
COC(=O)c1ccccc1NC(=O)c1ccc2c(Cl)c3c(nc2c1)CCCC3,16.0%,i,i,10.3%,9.5%,-0.4%,
O=C([C@@H]1CCCN(c2ccc3[nH]c(C4(n5cc(Cl)cn5)CC4)nc3n2)C1)N1CCCC1,x,x,x,u,x,x,NNMT counter=-10.9%
Cc1ccc(S(=O)(=O)Nc2cc(Cl)ccc2C(=O)Nc2nc(-c3ccccc3)cs2)cc1,x,x,3.5%,27.1µM*!,x,x,USP2a K63=1.72µM*;Casp6 counter=-11.6
CN(C)c1nc(NC2CCC(NCCc3ccc(Br)cc3OC(F)(F)F)CC2)nc2ccccc12 (stereo not given),x,x,x,35.5µM*,x,x,NNMT counter=22.4µM*
Cc1ccc(S(=O)(=O)Nc2ccccc2C(=O)Nc2nc(-c3ccc(Cl)cc3)cs2)cc1,x,x,x,-5.3%,x,x,USP2a K63=4.3%;Casp6 counter=-7.3
CN(C)c1nc(Cc2ccc(NC(=O)c3ccc4ccccc4c3)cc2)nc(Cl)c1CC(=O)O,x,x,-21.1%,0.9%[57.5 µM],x,x,
Cc1ccnc(NC(=S)NCCN(C)c2cccc(C(F)(F)F)c2)c1,x,x,x,-3.3%,x,x,Sfp PPTase inh=u;Bsub HM489 growth=2.7%;Sfp PPTase gel=-11.0%;Sfp SAR2=u;HSD17B4 inh=-4.7%;ALDH1A1 counter=15.2µM*
Cc1ccc(F)cc1S(=O)(=O)N[C@@H]1CCN(Cc2ccc(OC(C)C)cc2)C1,x,x,x,u,x,x,NNMT counter=-15.4%
Cc1ccc(S(=O)(=O)Nc2cnccc2C(=O)Nc2ccncc2)cc1,x,x,x,u,x,x,USP2a K63=-11.6%;Casp6 counter=-20.5
Cc1cc(NS(=O)(=O)c2ccc(NC(=O)c3ccc(Cl)c(Cl)c3)cc2)no1,x,x,x,-3.3%,x,x,
O=C(Nc1ccc(F)c(Cl)c1)C1CCCN(c2cnccn2)C1 (stereo not given),30.1%,i,-6.6%,1.7%,-5.7%,-2.3%,
Cc1ccnc(NC(=S)NCCNc2cccc(C(F)(F)F)c2)c1,x,x,x,u,x,x,Sfp PPTase inh=u;Bsub HM489 growth=u;Sfp PPTase gel=-17.7%;Sfp SAR2=6.46µM*;HSD17B4 inh=6.07µM*;ALDH1A1 counter=19.2µM*
O=C(Nc1ccccc1)c1ccc(Nc2nnc(-c3ccc(O)cc3)c3ccccc23)cc1,x,x,x,6.9%[57.5 µM],x,x,NNMT counter=u
O=C(c1ccc(CS(=O)c2ccccc2Cl)o1)N1CCN(c2cccc(Cl)c2)CC1 (stereo not given),u,i,i,0.3%,-8.8%,u,
CCOc1ccccc1Nc1sc(C(=O)c2ccc(Cl)cc2)c(N)c1C(=O)NCCc1ccccc1,u,i,1.5%,-1.5%,2.1%,-0.9%,
Cc1ccc(S(=O)(=O)Nc2ccccc2C(=O)Nc2nccs2)cc1,x,x,x,25.1%,x,x,USP2a K63=u;Casp6 counter=16.7
CN(C)c1cccc(C(=O)Nc2ccc(-c3nc4ccccc4s3)cc2)c1,u,i,-1.6%,0.7%,-2.5%,-7.5%,

# Screening data deposited in PubChem BioAssay by National Center for Advancing Translational Sciences (NCATS).
